Screens from PubChem.
AmpC inh detg = inhibitors of E. coli AmpC beta-lactamase with detergent | AmpC hydrolysis of nitrocefin, absorbance 480 nm, 0.01% Triton | 370,000 compounds, 0.041% hits | Potency, µM (titrated, usually from 114 µM), inactives show at the highest dose activity change, negative = inhibition, most hits filed as inhibitors;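 note: 0% = no-compound wells and -100% = no-enzyme wells; nearly all actives have a fitted effect of over 25% in size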
Target sequence (P00811 whole entry, looked up): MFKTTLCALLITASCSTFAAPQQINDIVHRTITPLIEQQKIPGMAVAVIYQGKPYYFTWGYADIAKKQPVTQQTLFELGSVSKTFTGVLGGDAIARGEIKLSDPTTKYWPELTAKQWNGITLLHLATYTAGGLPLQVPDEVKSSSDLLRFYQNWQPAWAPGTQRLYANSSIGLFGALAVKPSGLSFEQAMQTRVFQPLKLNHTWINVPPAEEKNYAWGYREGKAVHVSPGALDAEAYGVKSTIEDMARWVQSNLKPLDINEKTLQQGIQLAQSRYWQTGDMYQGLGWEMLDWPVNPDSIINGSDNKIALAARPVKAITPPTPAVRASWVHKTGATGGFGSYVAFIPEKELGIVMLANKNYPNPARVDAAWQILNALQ
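AmpC (5.3 nM in the dispensed reagent) in 20 mM phosphate pH 7.0 with 0.01% (detergent screen) or 0.0001% Triton X-100 was preincubated with compounds for 15 min at room temperature. Nitrocefin was then added from an 800 uM solution, and hydrolysis was followed at 480 nm.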
Pf growth 96h = P. falciparum growth inhibition at 96 hour, primary screen for plastid delayed-death inhibitors | P. falciparum luciferase reporter growth, 96 h | Potency, µM (highest dose often 28.7 µM), for inactives: at the highest dose activity change, negative = inhibition, most hits filed as inhibitors | 320,000 compounds, 6.9% hits | AID 504834
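Cell-based qHTS: luciferase-tagged P. falciparum in erythrocytes (2% hematocrit, 0.05% parasitemia final) incubated with compounds for 96 hours, 37 C, 5% CO2; luciferase detection reagent then added and luminescence measured.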
AmpC inh no detg = blocks E. coli AmpC beta-lactamase in detergent-free assay; P00811; AmpC nitrocefin hydrolysis, absorbance 480 nm, 0.0001% Triton; Potency, µM (series often up to 57.1 µM), for the others: top-dose activity change, negative = inhibition, actives largely listed as inhibitors; 330,000 compounds, 0.52% hits; AID 485341;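 note: plate controls were no compound for no effect and no enzyme for full effect; nearly all actives have a fitted effect of over 20% in size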
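AmpC (5.3 nM in the dispensed reagent) in 20 mM phosphate pH 7.0 with 0.01% (detergent screen) or 0.0001% Triton X-100 was preincubated with compounds for 15 min at room temperature. Nitrocefin was then added from an 800 uM solution, and hydrolysis was followed at 480 nm.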
AMA1-RON2 inh = disrupts binding of P. falciparum AMA1 to RON2; AlphaScreen AMA1-biotinylated RON2 peptide binding; Potency, µM (series often up to 58.2 µM), without a hit: at the highest dose activity change, negative = inhibition, actives largely listed as inhibitors; 360,000 compounds, 0.2% hits; AID 720542;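 note: 0% = vehicle wells and -100% = peptide control; nearly all actives have a fitted effect of over 45% in size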
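AMA1 (3D7) with his tag at 25 nM final met compounds first, then biotinylated RON2 peptide at 25 nM; detection used donor plus acceptor beads, 10 µg/mL apiece, read by AlphaScreen after 30 min at room temperature.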
HCV inh = HCV inhibition | Huh7.5.1 HCVcc-Cre infection, luciferase reporter, 44 h | AID 651820 | 340,000 compounds, 3.4% hits | Potency, µM (doses to about 41.8 µM), without a hit: at the highest dose activity change, negative = inhibition, most hits filed as inhibitors
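Seed cells (1,000/well) for 4 h; treat with compound and infect with HCVcc-Cre, moi about 0.5. Incubate 44 h, then detect luciferase activity.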
Pf growth 48h = P. falciparum growth inhibition at 48 hours (one generation); Potency, µM (titrated, usually from 28.7 µM), for inactives: at the highest dose activity change, negative = inhibition, most hits filed as inhibitors; 310,000 compounds, 5.9% hits; P. falciparum luciferase growth in erythrocytes, 48 h; AID 504832
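Firefly luciferase activity from engineered P. falciparum reports growth; inhibitors lower the luminescent signal. Cultures contained 2% hematocrit erythrocytes at 0.1% final parasitemia.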
The depositor's hits bear a star; i = inactive; ? = inconclusive; / = no result given. This is a sample that favours compounds with a hit; in the whole collection about 11% have one here. Calls come from the whole dose curve; as a rule, active = well fitted curve in the direction sought with a large enough effect; inconclusive = small, poorly fitted or top-dose-only effect, or another doubt; inactive = no such curve, though single readings can be large; an effect the other way counts as inactive or inconclusive. Unless noted, % is set by controls: 0 for no effect and ±100 for the full control effect; potency is the fitted concentration of half-maximal effect.

SMILES	AmpC inh detg	Pf growth 96h	AmpC inh no detg	AMA1-RON2 inh	HCV inh	Pf growth 48h
CCOC(=O)/C=C/C(=O)Nc1cccc([N+](=O)[O-])c1	-1.7%	1.6%	-4.1%	-2.8%	?	0.3%
COc1ccc(C(C(=O)NC2CCCC2)N(C(=O)c2snc(-c3ccc(F)cc3)c2N)c2cccc(F)c2)cc1 (stereo not drawn)	-5.9%	0.0%	-17.7%	-0.9%	10µM*	?
CC1CCN(S(=O)(=O)c2cn(CC(=O)Nc3ccc(F)cc3)c(=O)c3ccccc23)CC1	-4.9%	/	/	/	/	/
Cc1ccc(-c2ocnc2C(=O)Nc2ccccc2NC(=O)c2ccccn2)cc1	-2.6%	17.7%	7.2%	52.6%	?	2.08µM*
Cc1cccc2cc(CN(C(=O)c3cnccn3)C3CCCCC3)c(Cl)nc12	-0.7%	?	94.0%	-7.4%	?	4.15µM*
COc1ccccc1NC(=O)c1sc2nc3n(c(=O)c2c1C)N=C(c1cccc(Br)c1)CS3	4.4%	/	/	/	/	/
Cc1cccc(S(=O)(=O)c2c(N)n(-c3ccccc3)c3nc4ccccc4nc23)c1	-12.7%	9.28µM*	-15.7%	8.6%	?	?
Cc1ccc(C(c2sc3nc(-c4ccco4)nn3c2O)N2CCN(Cc3ccccc3)CC2)cc1 (stereo not drawn)	8.1%	/	/	/	/	/
Cc1ccccc1C(=O)N1CCN(c2ccc(NC(=O)c3ccc4c(c3)OCCO4)cc2)CC1	1.5%	?	62.7%	-23.8%	8.91µM*	?
Cn1c(=O)c2c(ncn2CC(=O)Nc2cccc(Cl)c2Cl)n(C)c1=O	-1.9%	/	/	/	/	/
Cc1ccc(C(=O)c2ccccc2C(=O)OCC(=O)N2CC(C)CC(C)C2)cc1 (stereo not drawn)	2.8%	7.38µM*	45.3%	-2.2%	13.3%	7.38µM*
Cc1cccc(N(C(=O)Cc2cccs2)C(C(=O)NC2CCCC2)c2ccncc2)c1 (stereo not drawn)	6.7%	-16.5%	7.1%	8.3%	-28.4%	-48.3%
COc1ccc(CC(=O)NCc2cccc(CNC(=O)Cc3ccc(OC)c(OC)c3)c2)cc1OC	-12.9%	8.28µM*	26.3%	-10.0%	-1.8%	-17.0%
COc1cccc(-n2c(CN3CCN(Cc4ccccc4)CC3)nc3ccc([N+](=O)[O-])cc3c2=O)c1	-5.5%	-16.5%	8.1%	/	0.3%	11.7µM*
CCOC(=O)Cc1csc(NC(=O)CCc2ccc(S(=O)(=O)N3CCOCC3)cc2)n1	?	?	1.0%	0.6%	-18.1%	2.62µM*
COc1ccc(-c2nc3ccc([N+](=O)[O-])cc3[nH]2)cc1	-6.5%	?	-28.1%	-2.8%	-11.9%	185.5%
CC1CCN(S(=O)(=O)c2ccc(NC(=O)Cc3ccc(S(=O)(=O)N4CCOCC4)s3)cc2)CC1	-5.1%	?	-14.1%	-19.0%	?	-21.4%
COc1cc2c(cc1NC(=O)CSc1ccc(C)cc1)oc1ccccc12	-2.3%	85.5%	-11.0%	13.6%	10µM*	13.2%
O=C(NN1C(=O)/C(=C/c2ccc(O)c(O)c2)SC1=S)c1ccccc1	-10.4%	10.4µM*	-40.3%	?	-14.9%	-23.9%
COCCNC(=O)CSc1nc2cc3c(cc2c(=O)n1CCCCCC(=O)NCc1ccc(OC)cc1)OCO3	8.4%	/	/	/	/	/
CC[N+](CC)(CC)CCOc1ccc(/C=C/c2ccccc2)cc1	-4.3%	0.738µM*	82.1%	-7.2%	?	0.294µM*
O=C(O)/C(=C\c1ccco1)NC(=O)c1ccc(Br)o1	/	/	/	6.6%	6.9%	/
Cc1cc(C)cc(NC(=O)c2cccc3c2C(=O)N(C2CCCCC2)C3)c1	3.7%	11.7µM*	-4.9%	-4.0%	15.5%	?
Cc1ccc(-c2nc3ccc([N+](=O)[O-])cc3[nH]2)cc1	1.9%	2.9%	-29.1%	6.8%	?	128.6%
CCCN(CCC)C(=O)c1oc2ccccc2c1NC(=O)Cc1cccc(OC)c1	6.0%	15.5%	12.0%	10.4%	11.2µM*	?
Cc1cc(SCC(=O)N2CCCC2=O)nc2c(C)cccc12	-11.8%	24.6%	2.1%	-8.6%	18.4%	6.2%
N/C(CCS(=O)(=O)c1ccc(Cl)cc1)=N\OC(=O)c1ccc(Cl)cc1	6.5%	?	-10.6%	-3.3%	-22.8%	?
